High-throughput results as filed in PubChem BioAssay.
Caspase-1 inhib: qHTS Assay for Allosteric/Competitive Inhibitors of Caspase-1; 75,000 compounds, 0.03% hits; Caspase-1 enzyme, Ac-WEHD-AFC fluorogenic rate; Potency, µM (titrated, usually from 57.5 µM), for the others: top-dose activity change, negative = inhibition, usual class: inhibitors; P29466;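 note: plate controls were vehicle for no effect and no substrate for full effect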
Caspase-7 inhib: qHTS Assay for Allosteric/Competitive Inhibitors of Caspase-7. P55210. recombinant caspase-7, Ac-DEVD-AFC fluorescence rate. Potency, µM (titrated, usually from 57.5 µM), without a hit: at the highest dose activity change, negative = inhibition, usual class: inhibitors. 75,000 compounds, 0.02% hits. AID 889, 2007; active = well fitted inhibition curve with a large enough effect in the main read-out, with a control signal flat, not every such curve was filed as active; inconclusive = small, poorly fitted or top-dose-only effect, or a change in a side signal; note: % of control where 0% means no effect
Bst PK mod: Pyruvate Kinase. purified pyruvate kinase, luminescence ATP production; ribose 5-phosphate activator present at AC10. Potency, µM. 51,000 compounds, 1.2% hits. AID 361, 2006; in the data active = potency below about 11 µM; inconclusive = mostly about 12 µM to 25 µM;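 the screen sought inhibitors and activators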;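 note: scaled between full activation by ribose 5 phosphate and full inhibition by luteolin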
FLuc inh: qHTS Assay for Inhibitors of Firefly Luciferase | Luciferin 4-monooxygenase (Photinus pyralis), P08659 | purified firefly luciferase, luminescence, 8 min | Potency, µM (doses to about 57.1 µM), for the others: at the top dose activity change, negative = inhibition, usual class: inhibitors | 72,000 compounds, 2.2% hits | AID 411, 2009; note: % is set by controls: 0 for no effect and ±100 for the full control effect; nearly all actives have a fitted effect of over 40% in size
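qHTS concentration-response profiling: light output of P. pyralis luciferase with luciferin and 10 uM ATP, imidazole buffer pH 7.2. Read by luminescence after 8-min room-temperature incubation.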
GBA activity: Glucocerebrosidase; Lysosomal acid glucosylceramidase (Homo sapiens), P04062; purified enzyme, resorufin glucoside fluorescence (screen aimed at inhibitors), 20 min; Potency, µM; 48,000 compounds, 1.1% hits; AID 360, 2006; in the data active = potency below about 15 µM; inconclusive = mostly about 16 µM to 33 µM;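 note: the screen sought inhibitors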
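Compounds titrated against 0.2 nM normal enzyme, 30 uM resorufin beta-D-glucopyranoside substrate, citrate/phosphate buffer with taurocholate and tween-20, pH 5.9. Reaction ran 20 min at room temperature; fluorescence (Ex 548/Em 600) gave AC50.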
* = called active by the depositor; i = inactive; u = inconclusive; x = no result given; ! = not confirmed by another sample; [ ] = remark or other dose. Sampled rows, rich in hits. Any-hit rate of the full collection: about 3.1%. Unless noted, calls come from the whole dose curve; as a rule, active = well fitted inhibition curve with a large enough effect; inconclusive = small, poorly fitted or top-dose-only effect; inactive = flat fitted curve, though single readings scatter. Potency is the fitted concentration of half-maximal effect.

SMILES	Caspase-1 inhib	Caspase-7 inhib	Bst PK mod	FLuc inh	GBA activity
C[C@H]1CC[C@]2(NC1)O[C@@H]1C[C@@H]3[C@@H]4CC=C5C[C@H](O)CC[C@@]5(C)[C@H]4CC[C@@]3(C)[C@H]1[C@@H]2C	x	x	x	2%[11.4 µM]	x
NNc1c(C(N)=O)c2c(N)ncnc2n1[C@@H]1O[C@H](CO)[C@@H](O)[C@@H]1O	x	x	x	3%[11.4 µM]	x
C[C@@]12CC[C@H](O)C[C@@H]1CC[C@H]1[C@H]2C[C@@H](O)[C@]2(C)[C@@H](C3=CC(=O)OC3)CC[C@@]12O	x	x	x	2%[11.4 µM]	x
CCN(CC)CCCN=Cc1c(O)n(Cc2ccc(F)cc2)c(=O)[nH]c1=O	-1%	0%	x	13µM*	>77
O=C(CN1CCCC1=O)N1CCOCC1	-1%	-2%	>57	0%	>77
CC(C)(C)OOC(=O)c1ccccc1	-2%	0%	x	x	x
CC[C@H]1[C@@H]2C[C@@H]3[C@@H]4N(C)c5ccccc5[C@@]45C[C@@H]([C@H]2[C@@H]5O)N3[C@@H]1O	x	x	x	2%[11.4 µM]	x
C[C@@H]1O[C@H]1P(=O)(O)O	1%	1%	x	3%	x
CN[C@H]1[C@H](C)O[C@@H](O[C@@H]2C/C=C(/C)C/C(C)=C\C=C/CC[C@@H](C)CNC(=O)/C=C\C=C/[C@H]2C)C[C@@H]1O	x	x	x	0%[11.4 µM]	x
CC(C)(C)n1c(O)c(C=Nc2ccc3c(c2)CCC3)c(=O)[nH]c1=O	-2%	-1%	>57	1%	11*
C=C[C@@H]1CN2CC[C@H]1C[C@H]2[C@@H](O)c1ccnc2ccccc12	x	x	x	-2%[11.4 µM]	x
C[C@@H]1O[C@H](O[C@H]2C[C@@H](O)[C@]3(CO)[C@H]4[C@H](O)C[C@]5(C)[C@@H](C6=CC(=O)OC6)CC[C@@]5(O)[C@H]4CC[C@]3(O)C2)[C@@H](O)[C@H](O)[C@H]1O	x	x	x	0%[11.4 µM]	x
Cc1ccc2nc3c(cc2c1)CC1(C(=O)N(C)C(=O)N(C)C1=O)C1CCCCN31 (centres undefined)	4%	0%	u	6.3µM*	>77
COc1ccc(P2(=O)Nc3ccccc3N2)cc1	-5%	-4%	x	6.3µM*	>77
CN(C)C(=O)Oc1ccc(OC(=O)c2ccccc2)cc1	0%	-1%	i	16µM*	>77
COc1ccc2c(c1OC)CN1CCc3cc4c(cc3[C@H]1C2)OCO4	0%[25.7 µM]	-1%[25.7 µM]	x	-4%[25.5 µM]	x
O=C(Oc1ccc2ccccc2c1Cl)N1CCCC1	-1%	6%	x	16µM*	>77
O=c1c2ccccc2[se]n1-c1ccccc1	0%	0%	i	16µM*	x
CC(=Nc1ccc2c(c1)CCC2)c1c(O)n(C)c(=O)n(C)c1=O	-1%	0%	>57	2%	>77
COc1cc2c(cc1O)CCN[C@H]2C	x	x	x	0%[11.4 µM]	x
CN1CC[C@@]2(c3cccc(O)c3)Cc3nc4ccccc4cc3C[C@H]2C1	2%	-1%	x	25µM*	x
CCn1nc(-c2ccccc2)nc2c(=O)n(C)c(=O)nc1-2	0.79µM*	u	>57	6%	>77
CC1=NN=C(c2ccc(N)cc2)c2cc3c(cc2C1)OCO3	-6%	-8%	x	2µM*!	x
CN1C(=O)C(Cc2ccsc2)C(=O)N(C)C1=O	-7%	-1%	>57	0%	>77
CC(=O)c1c(C)nc2ccccc2c1N	-1%	-2%	2.5*	3.2µM*	>77
SMILES	Caspase-1 inhib	Caspase-7 inhib	Bst PK mod	FLuc inh	GBA activity
COc1ccc2c(c[n+](C)c3c4cc5c(cc4ccc23)OCO5)c1OC	4%	-1%	x	32µM*	x
Cc1ccc2c(c1)C1CN(C)CCC1N2S(=O)(=O)c1ccccc1 (centres undefined)	-3%	-1%	>57	1%	10*
CCCCCCn1c(O)c(C=NC2CCCCC2N)c(=O)[nH]c1=O (centres undefined)	-1%	-1%	2.7*	1.3µM*	>77
O=c1cccc2n1C[C@@H]1C[C@H]2CN2CCCC[C@H]12	x	x	x	-7%[11.4 µM]	x
CCCC(=O)Nc1ccc(N2CCN(CC)CC2)c(Cl)c1	2%	0%	>57	0%	1.7*
CN1CCN(c2ccc3nc(-c4ccc5nc(-c6ccc(O)cc6)[nH]c5c4)[nH]c3c2)CC1	0%[11.5 µM]	-7%[11.5 µM]	x	4µM*	x
CN1C(=O)C(C2c3ccccc3C(=O)N2Cc2ccccc2)C(=O)N(C)C1=O (centres undefined)	-1%	-1%	>57	4%	12*
CCCN1CCc2cccc3c2[C@@H]1Cc1ccc(O)c(O)c1-3	-2%	-2%	x	-11%	x
COc1cc2c(cc1OC)[C@]13CCN4CC5=CCO[C@@H]6CC(=O)N2[C@@H]1[C@H]6[C@@H]5C[C@H]43	x	x	x	0%[11.4 µM]	x
COc1ccc(C=O)cc1	-2%	2%	x	x	x
O=C1CCCN1CC#CCN1CCCC1	2%	-1%	x	25µM*!	x
